# Screening data from PubChem BioAssay.
# An excerpt weighted towards active compounds, which were near 1.9% of everything screened.
# PG9 binder: small molecules binding HIV-1 gp120 antibody PG9; TR-FRET gp120-PG9 antibody binding; inhibition, % at 6.7 µM; hit rate 0.43% among 360,000; AID 624416; in the data active means inhibition above about 8.5%
# ZTA DNA inh: counter-screen for EBNA-1 inhibitors: inhibitors of Epstein-Barr virus ZTA | inhibition, % at 11 µM | P03206 | AID 2234 | ZTA-DNA binding, fluorescence polarization | hit rate 0.15% among 320,000; in the data active means inhibition above about 33%
# Target sequence (P03206 whole entry, looked up): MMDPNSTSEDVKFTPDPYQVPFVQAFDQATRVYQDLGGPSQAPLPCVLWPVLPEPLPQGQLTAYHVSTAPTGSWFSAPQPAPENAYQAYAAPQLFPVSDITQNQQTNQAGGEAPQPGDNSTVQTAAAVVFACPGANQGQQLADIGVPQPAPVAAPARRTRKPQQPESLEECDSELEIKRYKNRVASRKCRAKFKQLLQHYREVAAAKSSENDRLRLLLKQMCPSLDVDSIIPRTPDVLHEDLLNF
# EBNA-1 inhibitor: blocks EBNA-1 binding to DNA | EBNA-1 DNA binding, fluorescence polarization | inhibition, % at 14.8 µM | hit rate 0.34% among 300,000 | AID 1950; in the data active means inhibition above about 28%
# Rev-erbA mod: modulates human Rev-erb alpha binding to DNA | P20393 | Rev-erbα–FITC-DNA binding, fluorescence polarization, 90 min | activity, % at 10 µM | hit rate 0.79% among 370,000 | AID 1259318;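 active means activity above about 14%, limit read from the data; passing the limit was not always enough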;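 further: 0% = DMSO wells with 35 nM protein and 100% = DMSO wells with 750 nM protein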
# NCF1 inh: blocks human p47phox regulatory protein of NADPH oxidases; P14598; p47phox/p22phox peptide binding, fluorescence polarization, 2 h; inhibition, % at 24.7 µM; hit rate 0.53% among 220,000; AID 1274;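 active means inhibition above about 30%, limit read from the data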;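 further: 0% = p47phox with labelled peptide and 100% = labelled peptide alone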
# Target sequence (P14598 whole entry, looked up): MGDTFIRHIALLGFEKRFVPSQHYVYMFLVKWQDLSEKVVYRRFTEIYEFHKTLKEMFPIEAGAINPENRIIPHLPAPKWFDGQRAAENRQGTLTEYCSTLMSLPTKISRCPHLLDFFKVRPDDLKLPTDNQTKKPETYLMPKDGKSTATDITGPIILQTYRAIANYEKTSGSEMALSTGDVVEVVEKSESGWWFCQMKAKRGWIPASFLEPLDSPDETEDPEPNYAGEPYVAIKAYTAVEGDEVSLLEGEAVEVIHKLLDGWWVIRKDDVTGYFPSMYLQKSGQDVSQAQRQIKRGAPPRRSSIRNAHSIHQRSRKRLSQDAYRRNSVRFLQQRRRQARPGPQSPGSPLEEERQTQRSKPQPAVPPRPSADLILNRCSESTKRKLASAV
# aDG glyco up: increases alpha dystroglycan glycosylation | Pro5-aDG cells, alpha-DG glycosylation AlphaScreen (IIH6); 0% Pro5, 100% B10-LARGE cell signal | activation, % at 10 µM | hit rate 0.22% among 360,000 | AID 624168;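 active means activation of at least 8% versus controls, or a plate z-score of at least 8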;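 further: Pro5 are CHO cells carrying HIG-tagged alpha-DG that lacks glycosylation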
# NR1D1 mod conf: confirmation of modulators of human Rev-erb alpha DNA binding; shares compounds with Rev-erbA mod; Rev-erb alpha FITC-DNA binding, fluorescence polarization, 90 min; activation, % at 25 µM; hit rate 61% among 3,000;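 active means activation at or above a set limit, or at least 3 SD above the negative control mean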;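 further: 0% = 35 nM protein with DMSO and 100% = 750 nM protein high control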
# RORg DNA counter: counter-screen for Rev-erb alpha modulators: RORgamma DNA binding; shares compounds with Rev-erbA mod; IC50, µM; purified RORgamma protein-FITC-DNA binding, fluorescence polarization; hit rate 8% among 910;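 active means Compounds whose fitted half-maximal concentration for disrupting protein-DNA binding is below 10 micromolar; the record names Rev-erb in its text, so the target is in doubt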
# The depositor's hits bear a star; i = inactive; nt = no result given.
SMILES,PG9 binder,ZTA DNA inh,EBNA-1 inhibitor,Rev-erbA mod,NCF1 inh,aDG glyco up,NR1D1 mod conf,others
O=C1c2cccc3c(O)ccc(c23)C(=O)N1Cc1ccccc1,0,0,-4,73*,37*,1,73*,RORg DNA counter=>40
O=C(OCN1C(=O)c2ccccc2C1=O)c1ccccc1,-5,6,-3,3,-6,0,nt,
Cc1ccc(OCC(=O)Nc2ccc(O)c(-c3nc4ccccc4o3)c2)cc1,7,-20,3,103*,-76,0,38*,RORg DNA counter=i
CCCCN(Cc1ccccc1)S(=O)(=O)c1ccc2c(c1)n(C)c(=O)c(=O)n2C,-1,6,2,45*,2,0,10,
O=C(CSc1ncnc2c1oc1ccccc12)NC1CCCCC1,-2,4,-3,-1,-3,0,nt,
COc1cc(NC(=O)c2cc3ccccc3o2)c(OC)cc1Br,1,-4,16,20,-24,0,nt,
CN(C)c1ccc(C(=O)NC2CCCCN(Cc3ccc(Cl)cc3)C2=O)cc1 (stereo not given),nt,nt,nt,2,nt,nt,nt,
O=S(=O)(c1cccc2nsnc12)N1CCNCC1,-1,-8,1,25*,nt,0,-5,
O=C(NCCc1ccc(Cl)cc1)c1ccc2nccnc2c1,-1,-3,1,14*,nt,0,5,
Cc1cc(N2CCN(C(=O)Oc3ccc(-c4ccccc4)cc3)CC2)c2ccccc2n1,nt,nt,nt,5,nt,nt,nt,
NS(=O)(=O)c1ccc(CCNc2ccn3nc(-c4cccc(C(F)(F)F)c4)cc3n2)cc1,-1,nt,nt,28*,nt,2,9,
CC(=O)Nc1ccc(NC(=O)CSc2nc3ccccc3nc2N2CCCCC2)cc1,-2,-1,-10,-4,nt,0,nt,
COc1ccc(C(=O)Nc2ccc(C(F)(F)F)n(C)c2=O)cc1,-4,-2,3,47*,-2,0,32*,RORg DNA counter=>40
O=C(CSc1nnc(-c2ccccc2)n1-c1ccc(Cl)cc1)NN=Cc1c[nH]c2ccccc12,nt,nt,nt,-2,nt,nt,nt,
Brc1cnc2nc(SCc3nc4ccccc4[nH]3)[nH]c2c1,-1,-3,7,-3,-18,0,nt,
Cc1ccc2c(c1)sc(=NC(=O)c1cccs1)n2C,0,0,1,43*,-5,0,10,
CC(C)=CCC/C(C)=C/CC/C(C)=C/CCC(=O)OC/C=C(\C)CCC=C(C)C,nt,nt,nt,0,nt,nt,nt,
CCCCNC(=O)C(NC(=O)c1ccc(C)cc1)C(=O)c1ccccc1 (stereo not given),-1,nt,nt,2,nt,1,nt,
CC1=NOC(=O)/C1=C\c1ccc(-c2cc(Cl)ccc2Cl)o1,-1,8,-1,-13,-5,0,nt,
Cn1c(=O)c2c(nc(SCC(=O)c3cccs3)n2Cc2ccc(F)cc2)n(C)c1=O,1,-16,-1,133*,-4,0,100*,RORg DNA counter=>40
Cc1csc2nc(NC(=O)c3ccccc3)sc(=O)c12,0,-10,3,24*,-14,0,16,
CCOc1cccc2sc(=NC(=O)c3ccc(S(=O)(=O)N4CCOCC4)cc3)n(C)c12,-2,20,1,30*,-9,0,-4,
Cc1cc(Br)cn2c(Cc3cccc(Cl)c3)c(-c3cccc(Cl)c3)nc12,5,nt,nt,23*,nt,0,13*,
O=C(O)CSc1c2ccccc2cc2ccccc12,-1,-4,15,41*,nt,0,38*,RORg DNA counter=>40
CCCC(=O)OC12CCCN(C1)/C(=C/c1ccccc1)C2 (stereo not given),nt,nt,nt,-1,nt,nt,nt,
SMILES,PG9 binder,ZTA DNA inh,EBNA-1 inhibitor,Rev-erbA mod,NCF1 inh,aDG glyco up,NR1D1 mod conf,others
CC[C@@H](CO)NCCN[C@@H](CC)CO,nt,nt,nt,-2,nt,nt,nt,
COc1ccccc1C(=O)Nc1cccc(NC(=O)c2ccccc2OC)n1,-1,0,15,23*,nt,0,13,
CCN(C(=O)c1ccco1)c1nnc(-c2ccc(OC)cc2)s1,3,2,5,25*,5,0,-4,
CCc1cc(=O)oc2c(C)c(OCC(=O)NCc3ccccn3)ccc12,0,-4,0,30*,nt,0,23*,
O=C1c2ccccc2C(=O)N1c1nccs1,-1,nt,nt,-1,nt,0,nt,
COC(CNC(=O)[C@H](Cc1ccccc1)NC(C)(C)C(=O)NC1CCCCC1)OC,nt,nt,nt,3,nt,nt,nt,
COc1ccc(CCNC(=O)c2cc3ccccn3n2)cc1,nt,nt,nt,-1,nt,nt,nt,
O=C(CSc1cccc[n+]1[O-])Nc1cc([N+](=O)[O-])ccc1Cl,0,-7,-7,-8,-4,0,nt,
Cc1cc(N2C(=O)C(O)=C(C(=O)c3ccco3)C2c2cccc(Cl)c2)no1 (stereo not given),3,0,-4,-1,nt,0,nt,
COC(=O)c1ccc2nc(NC(=O)C3CCCCC3)sc2c1,-3,-9,7,17*,1,0,19*,
COC(=O)[C@]12CCCCC=C1N(Cc1cccc3ccccc13)C(=O)[C@H](CC(=O)NCc1cccs1)C2,0,nt,nt,16*,nt,0,3,
CO/N=C(\C(=O)N[C@@H]1C(=O)N2C(C(=O)OCOC(=O)C(C)(C)C)=C(C)CS[C@H]12)c1csc(N)n1,nt,nt,nt,5,nt,nt,nt,
CCC(C)(C)c1ccc(OCCCC[n+]2cccc(C)c2)c(C(C)(C)CC)c1,-3,nt,nt,33*,28,0,44*,RORg DNA counter=>40
OC(c1ccccc1)(c1ccccc1)C1CCN(CCCNc2ccccc2F)CC1,nt,nt,nt,-2,nt,nt,nt,
CCCn1c(N)c(C(=O)CSc2nc3ccccc3c(=O)n2Cc2ccccc2)c(=O)[nH]c1=O,1,8,5,74*,18,0,61*,
O=C(O)c1ccc(-c2ccc(/C=N/Nc3ccc([N+](=O)[O-])cc3)o2)cc1,-1,6,-2,21*,-40,0,18*,
Cc1ccc(N=Cc2c(O)c3ccccc3oc2=O)c(C)c1,1,-2,12,46*,nt,0,25*,
COc1ccc(-c2cc(C(=O)c3c(N)n(C)c(=O)n(C)c3=O)c3ccccc3n2)cc1,-3,9,5,5,-6,0,nt,
COc1cc(NC(=O)c2cccnc2)c(OC)cc1NC(=O)c1ccc(Br)cc1,nt,19,-2,nt,nt,0,nt,
CCOC(=O)[C@]12CCCC3=C1N(CCC3)C(=O)[C@@H](CC(=O)N1CCCC1)C2,nt,nt,nt,8,nt,nt,nt,
Cc1ccc(S(=O)(=O)c2nc(Nc3ccccc3C#N)sc2Cl)cc1,46*,25,3,27*,-5,0,36*,RORg DNA counter=>40
